Results reported in PubChem BioAssay (Tox21).
Results filed as inconclusive are left out. Active and inactive are the calls of the source. Unless noted, calls come from the whole dose curve; as a rule, active = well fitted curve in the direction sought with a large enough effect in the repeat runs; inconclusive = weak or mixed curves; inactive = no such curve, though single readings can be large; an effect the other way counts as inactive or inconclusive.

What was measured:
[1] = qHTS assay to identify small molecule antagonists of the estrogen related receptor (ERR) signaling pathway from Tox21 library - cell viability counter screen (AID 1224834); note: nearly all actives have a fitted effect of over 30% in size
Method in brief: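 Seeded ERR cells were rested 6 h at 37 C/5% CO2 before compounds, positive and negative controls or DMSO were added. Incubation continued for 17.5 h, and viability was then quantified by CellTiter-Fluor fluorescence.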

[2] = target: Luciferin 4-monooxygenase (Photinus pyralis) (UniProt P08659); test: qHTS assay to identify small molecule inhibitors of firefly luciferase (AID 1224835); note: nearly all actives have a fitted effect of over 25% in size
Method in brief: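 Inhibition of purified Photinus luciferase is measured by luminescence. Substrate levels (D-luciferin, ATP) sit at their KM values. Each compound is tested in a concentration series.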

[3] = qHTS assay to identify small molecule agonists of the constitutive androstane receptor (CAR) signaling pathway - cell viability counter screen (AID 1224836); note: nearly all actives have a fitted effect of over 45% in size
Method in brief: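 Fluorescence from CellTiter-Fluor indicates live cells after 23 h exposure. The human hepatoma line expresses hCAR and a CYP2B6-2.2kb reporter. Incubation medium contains 0.75 uM PK11195 (final).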

[4] = qHTS assay to identify small molecule antagonists of the constitutive androstane receptor (CAR) signaling pathway - cell viability counter screen (AID 1224837); note: nearly all actives have a fitted effect of over 45% in size
Method in brief: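 To flag cytotoxic false antagonists, HepG2 hCAR/CYP2B6-2.2kb cells were treated 23 hr with 15-concentration compound series and 50 nM CITCO at 37 C/5% CO2; CellTiter-Fluor fluorescence was the measured end point.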

[5] = target: Nuclear receptor subfamily 1 group I member 3 (Homo sapiens) (UniProt Q14994); test: qHTS assay to identify small molecule antagonists of the constitutive androstane receptor (CAR) signaling pathway (AID 1224838);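 note: HepG2 cells stably expressing hCAR with CYP2B6 luciferase reporter stimulated by CITCO; nearly all actives have a fitted effect of over 40% in size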
Method in brief: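 Human hepatoma HepG2 cells expressing hCAR and a CYP2B6 promoter (2.2 kb) luciferase construct; compound titration (15 points) with 50 nM CITCO final, 24 h at 37 C/5% CO2; luminescence via ONE-Glo after 30 min at room temperature.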

[6] = target: Nuclear receptor subfamily 1 group I member 3 (Homo sapiens) (UniProt Q14994); test: qHTS assay to identify small molecule agonists of the constitutive androstane receptor (CAR) signaling pathway (AID 1224839);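 note: HepG2 cells stably carrying human CAR and a CYP2B6 luciferase reporter; nearly all actives have a fitted effect of over 15% in size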
Method in brief: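 Stable hCAR/CYP2B6-2.2kb HepG2 line in DMEM with 10% FBS; compounds (15 concentrations) and 0.75 uM PK11195 final, 24 h at 37 C/5% CO2, then ONE-Glo luminescence after 30 min.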

[7] = qHTS assay to identify small molecule antagonists of the estrogen related receptor signaling pathway with the pleiotropic PPARgamma coactivator (PGC) from Tox21 10K library - cell viability counter screen (AID 1224840; active = well fitted cell-killing curve with a large enough effect in the repeat runs, not every such curve was filed as active; note: nearly all actives have a fitted effect of over 40% in size)
Method in brief: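 Seeded PGC/ERR cells (2,000/well, 6 h, 37 C/5% CO2) get compound by pin tool; 17.5 h incubation at 37 C; CellTiter-Fluor added, 30 min, fluorescence measured.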

[8] = target: Thyrotropin receptor (Homo sapiens) (UniProt P16473); test: qHTS assay to identify small molecule agonists of the thyroid stimulating hormone receptor (TSHR) signaling pathway (AID 1224843; calls by dose curve; note: nearly all actives have a fitted effect of over 45% in size)
Method in brief: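 A cell-based cAMP HTRF format was run in TSHR-transfected HEK293 cells, 800 per well. Treatment: 30 min, room temperature. Detection: 1 h with labelled cAMP and anti-cAMP cryptate. Concentration-response over 15 points, three replicates.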

[9] = qHTS assay to identify small molecule agonists of the hypoxia (HIF-1) signaling pathway - cell viability counter screen (AID 1224844; calls by dose curve; note: nearly all actives have a fitted effect of over 50% in size)
Method in brief: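 HRE-bla ME-180; 0.5% dFBS; cpd 17 h, 37C, 5% CO2; CellTiter-Glo lum., 30 min RT, post-FRET read, same wells.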

[10] = qHTS assay to identify small molecule agonists of H2AX (AID 1224845; active = well fitted activation curve with a large enough effect in the signal ratio in the repeat runs, not every such curve was filed as active; the % refers to the signal ratio; note: potency is the fitted concentration of half-maximal effect)
Method in brief: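 Phospho-H2AX Ser139 measured by HTRF (ex 320 nm; em 665 and 620 nm) after 24 hr antibody incubation. Compounds, 15 concentrations, 0.76% DMSO, were applied to CHO-K1 cells for 3hr at 37C before lysis.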

[11] = qHTS assay to identify small molecule agonists of the hypoxia (HIF-1) signaling pathway (AID 1224846; active = well fitted activation curve with a large enough effect in the signal ratio in the repeat runs, not every such curve was filed as active; the % refers to the signal ratio)
Method in brief: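 Reporter induction in HRE-bla ME-180 cells is taken as agonism: cells sit 5 hrs after plating, receive compounds or DMSO only, incubate 17 hrs at 37C under 5% CO2, and are loaded with CCF4-AM for beta-lactamase FRET measurement.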

[12] = qHTS assay to identify small molecule agonists of H2AX - cell viability counter screen (AID 1224847; calls by dose curve; note: top concentration of the series differs between compounds; nearly all actives have a fitted effect of over 30% in size)
Method in brief: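 Viability of CHO-K1 (wild type) cells after 3 hr compound exposure was measured by CellTiter-Glo luminescence.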

[13] = qHTS RealTime-Glo MT Cell Viability Assay in HepG2 cells - 24 hour (AID 1224867); note: nearly all actives have a fitted effect of over 50% in size
Method in brief: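 Real-time, nonlytic viability: 600 HepG2 cells/well mixed with NanoLuc enzyme plus prosubstrate; 5 h settle, compound (DMSO) added by pintool; luminescence monitored over 40 h at 37 C.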

[14] = qHTS RealTime-Glo MT Cell Viability Assay in HEK293 cells - 32 hour (AID 1224868); note: top concentration of the series differs between compounds; nearly all actives have a fitted effect of over 50% in size
Method in brief: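 Cells + reagent dispensed (600 cells/well, HEK293) → 5 h at 37 C/5% CO2 → 23 nL compound in DMSO pinned → 40 h at 37 C → luminescence read at 0, 8, 16, 24, 32, 40 h.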

[15] = A CellTox Green Cytotoxicity Assay to monitor cytotoxicity in HEK293 cells - 0 hour (AID 1224869); note: nearly all actives have a fitted effect of over 50% in size
Method in brief: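 Tox21 screen in HEK293: membrane-impermeant cyanine dye fluoresces on binding dead-cell DNA; compound pinned 5 h post-seeding, plates held at 37 C, signal read repeatedly through 40 h.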

[16] = qHTS RealTime-Glo MT Cell Viability Assay in HepG2 cells - 40 hour (AID 1224870); note: nearly all actives have a fitted effect of over 50% in size
Method in brief: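 Real-time viability: cells seeded at 600 per well together with NanoLuc and cell-permeant prosubstrate, compounds added after 5 h incubation. Luminescence tracked at 0, 8, 16, 24, 32 and 40 h of exposure.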

[17] = qHTS assay to identify small molecule antagonists of the estrogen related receptor signaling pathway with the pleiotropic PPARgamma coactivator (PGC) from Tox21 10K library (AID 1224841; call rule not given here)
Method in brief: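 Test chemicals dissolved in DMSO were applied to pre-incubated (6 h) PGC/ERR cells at 2,000 cells/well for an 18 h, 37 C treatment; reporter luminescence was then read using One-Glo.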

[18] = qHTS assay to identify small molecule agonists of the estrogen related receptor signaling pathway with the pleiotropic PPARgamma coactivator (PGC) from Tox21 10K library (AID 1224842); note: nearly all actives have a fitted effect of over 15% in size
Method in brief: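 Luminescence from One-Glo (30 min, room temperature) measured after PGC/ERR cells had 18 h at 37 C with pinned compound (23 nL in DMSO). Cells had been seeded at 2,000 per well and pre-incubated 6 h.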

[19] = qHTS assay to identify small molecule antagonists of the estrogen related receptor (ERR) signaling pathway from Tox21 library (AID 1224848); note: nearly all actives have a fitted effect of over 50% in size
Method in brief: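 ERR cell line, 2,000 cells/well. 6 h settle, then compound (DMSO) added; 18 h at 37 C; ONE-Glo luminescence after 30 min RT.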

[20] = qHTS assay to identify small molecule agonists of the estrogen related receptor (ERR) signaling pathway from Tox21 library (AID 1224849; calls by dose curve; note: nearly all actives have a fitted effect of over 15% in size); settings: ERR reporter cell line, ONE-Glo luciferase, 18 h; at 92.4 µM (top of the series) unless noted
Method in brief: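 Tox21 compounds tested for ERR agonism in an NTP reporter cell line: 18 h treatment at 37 C, then ONE-Glo luminescence.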
% is set by controls: 0 for no effect and ±100 for the full control effect.

Chain of Luciferin 4-monooxygenase (Photinus pyralis) (P08659 whole entry, looked up): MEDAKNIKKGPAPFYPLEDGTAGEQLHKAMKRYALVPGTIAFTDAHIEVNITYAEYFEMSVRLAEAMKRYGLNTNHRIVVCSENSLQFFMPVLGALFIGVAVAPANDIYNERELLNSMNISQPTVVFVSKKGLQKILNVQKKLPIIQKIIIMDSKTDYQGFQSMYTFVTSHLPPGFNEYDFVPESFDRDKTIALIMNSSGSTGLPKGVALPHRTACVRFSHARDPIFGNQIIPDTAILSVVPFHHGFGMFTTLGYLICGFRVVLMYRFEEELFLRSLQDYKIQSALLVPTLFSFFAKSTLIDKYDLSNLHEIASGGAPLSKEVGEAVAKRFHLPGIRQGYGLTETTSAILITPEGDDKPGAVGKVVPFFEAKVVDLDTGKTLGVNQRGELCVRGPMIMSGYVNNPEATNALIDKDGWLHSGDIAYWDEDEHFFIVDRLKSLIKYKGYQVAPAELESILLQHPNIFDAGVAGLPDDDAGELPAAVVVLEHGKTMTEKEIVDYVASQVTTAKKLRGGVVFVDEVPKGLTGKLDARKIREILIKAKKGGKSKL
Chain of Thyrotropin receptor (Homo sapiens) (P16473 whole entry, looked up): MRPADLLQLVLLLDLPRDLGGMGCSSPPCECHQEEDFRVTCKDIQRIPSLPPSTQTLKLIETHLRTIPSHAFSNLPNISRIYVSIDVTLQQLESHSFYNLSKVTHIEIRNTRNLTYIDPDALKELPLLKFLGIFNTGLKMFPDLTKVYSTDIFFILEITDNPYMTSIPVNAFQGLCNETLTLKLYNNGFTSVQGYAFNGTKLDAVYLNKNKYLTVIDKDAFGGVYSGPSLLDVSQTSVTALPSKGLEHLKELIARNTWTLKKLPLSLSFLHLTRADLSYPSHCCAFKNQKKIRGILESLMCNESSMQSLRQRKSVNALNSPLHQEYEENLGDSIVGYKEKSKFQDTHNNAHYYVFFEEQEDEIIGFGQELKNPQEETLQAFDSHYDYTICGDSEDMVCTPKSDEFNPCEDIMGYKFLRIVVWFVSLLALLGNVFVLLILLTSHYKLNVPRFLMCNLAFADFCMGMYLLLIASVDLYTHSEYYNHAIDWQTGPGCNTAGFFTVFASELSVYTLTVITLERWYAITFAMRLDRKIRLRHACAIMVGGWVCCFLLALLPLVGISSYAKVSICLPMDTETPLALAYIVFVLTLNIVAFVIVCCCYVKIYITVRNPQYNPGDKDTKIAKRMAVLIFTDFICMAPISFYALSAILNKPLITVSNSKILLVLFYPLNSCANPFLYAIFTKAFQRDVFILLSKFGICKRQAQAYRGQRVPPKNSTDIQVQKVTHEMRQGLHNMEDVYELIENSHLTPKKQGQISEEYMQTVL
Chain of Nuclear receptor subfamily 1 group I member 3 (Homo sapiens) (Q14994 whole entry, looked up): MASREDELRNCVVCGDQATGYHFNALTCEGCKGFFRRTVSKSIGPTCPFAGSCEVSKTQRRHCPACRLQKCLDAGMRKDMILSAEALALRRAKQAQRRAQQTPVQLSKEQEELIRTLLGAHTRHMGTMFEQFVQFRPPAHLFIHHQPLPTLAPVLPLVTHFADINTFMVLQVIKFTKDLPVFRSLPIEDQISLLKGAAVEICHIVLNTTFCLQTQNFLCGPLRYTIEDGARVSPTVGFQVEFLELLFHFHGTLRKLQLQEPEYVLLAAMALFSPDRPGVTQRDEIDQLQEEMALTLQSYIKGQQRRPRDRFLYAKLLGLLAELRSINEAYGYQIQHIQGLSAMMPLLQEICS

Cc1cnc(C)c(C)n1
inactive: Potency [1] | Potency [2] | Potency [3] | Potency [4] | Potency [5] | Potency [6] | Potency [7] | Potency [8] | Potency [9] | Potency [10] | outcome [11] | Potency [12] | Potency [13] | Potency [14] | Potency [15] | Potency [16]

COCC(O)CO (configuration not stated)
inactive: Potency [1] | Potency [2] | Potency [3] | Potency [4] | Potency [5] | Potency [6] | Potency [7] | Potency [8] | Potency [9] | Potency [10] | outcome [11] | Potency [12] | Potency [13] | Potency [15] | Potency [16]

CN1CCN(c2c(F)cc3c(=O)c(C(=O)O)cn4c3c2OCN4C)CC1
inactive: viability change, negative = cytotoxic [1] 6.99% [at 19 µM] | activity change, negative = inhibition [2] 2.58% [at 23.6 µM] | viability change, negative = cytotoxic [3] 0.256% [at 19 µM] | activity change, negative = cytotoxicity [4] -2.88% [at 19 µM] | activity, negative = inhibition [5] 0.0919% [at 19 µM] | activation [6] -1.52% [at 19 µM] | viability change, negative = cytotoxic [7] 9.28% [at 19 µM] | activation [8] -2.64% [at 19 µM] | activity change, negative = cytotoxicity [9] 3.62% [at 15.8 µM] | activation (H2AX phosphorylation) [10] -2.48% [at 31.6 µM] | activation [11] -0.337% [at 15.8 µM] | activity change, negative = cytotoxicity [12] 0.372% [at 31.6 µM] | activity change, negative = cytotoxicity [13] 3.52% [at 15.8 µM] | activity change, negative = cytotoxic [14] 1.18% [at 15.8 µM] | cytotoxicity [15] -13.4% [at 15.8 µM] | activity change, negative = cytotoxic [16] -3.22% [at 15.8 µM]

C/C(=N/NC(=O)c1ccncc1)C(=O)O
inactive: Potency [1] | Potency [2] | Potency [3] | Potency [4] | Potency [5] | Potency [6] | Potency [7] | Potency [8] | Potency [9] | Potency [10] | outcome [11] | Potency [12] | Potency [13] | Potency [14] | Potency [16]

COC(=O)[C@@H]1CC2=CC(=O)CC[C@]2(C)[C@@]23O[C@@H]2C[C@@]2(C)[C@@H](CC[C@@]24CCC(=O)O4)[C@H]13
inactive: Potency [1] | Potency [2] | Potency [3] | Potency [4] | Potency [5] | Potency [6] | Potency [7] | Potency [8] | Potency [9] | Potency [10] | Potency [12] | Potency [13] | Potency [14] | Potency [15] | Potency [16]

C=CCNc1nc(NCC=C)nc(N2CCN(C(c3ccc(F)cc3)c3ccc(F)cc3)CC2)n1
inactive: Potency [1] | Potency [2] | Potency [3] | Potency [4] | Potency [5] | Potency [6] | Potency [7] | Potency [8] | Potency [9] | Potency [10] | outcome [11] | Potency [13] | Potency [14] | Potency [15] | Potency [16]

CC(CCc1ccc2c(c1)OCO2)NN (configuration not stated)
inactive: Potency [1] | Potency [2] | Potency [3] | Potency [4] | Potency [5] | Potency [6] | Potency [7] | Potency [8] | Potency [9] | Potency [10] | outcome [11] | Potency [12] | Potency [13] | Potency [14] | Potency [15] | Potency [16]

C[C@@H]1C[C@H]2[C@@H]3CCC4=CC(=O)C=C[C@]4(C)[C@@]3(F)[C@@H](O)C[C@]2(C)[C@H]1C(=O)CO
inactive: Potency [1] | Potency [2] | Potency [3] | Potency [4] | Potency [5] | Potency [6] | Potency [7] | Potency [8] | Potency [10] | Potency [12] | Potency [13] | Potency [16]

CCCCCC=CCC=CCCCCCCCC(=O)OCC
active: Potency [10] 55.2 µM
inactive: Potency [1] | Potency [2] | Potency [3] | Potency [4] | Potency [5] | Potency [6] | Potency [7] | Potency [8] | Potency [9] | outcome [11] | Potency [12] | Potency [13] | Potency [14] | Potency [15] | Potency [16]

N#C[C@@H]1C[C@@H]2C[C@@H]2N1C(=O)[C@@H](N)C12CC3CC(CC(O)(C3)C1)C2
inactive: Potency [1] | Potency [2] | Potency [3] | Potency [4] | Potency [5] | Potency [6] | Potency [17] | Potency [18] | Potency [8] | Potency [9] | Potency [10] | outcome [11] | Potency [12] | Potency [19] | activity change, positive = activation [20] 0.254% [at 42.5 µM] | Potency [13] | Potency [14] | Potency [16]

CCCCCCCCCCCC[N+](C)(C)CCCS(=O)(=O)[O-]
inactive: Potency [1] | Potency [2] | Potency [3] | Potency [4] | Potency [5] | Potency [6] | Potency [7] | Potency [8] | Potency [9] | Potency [10] | outcome [11] | Potency [12] | Potency [13] | Potency [14] | Potency [15] | Potency [16]

CC(C)C(=O)O
inactive: Potency [1] | Potency [2] | Potency [3] | Potency [4] | Potency [5] | Potency [6] | Potency [7] | Potency [9] | Potency [10] | Potency [12] | Potency [13] | Potency [14] | Potency [15] | Potency [16]

COc1ccc(C(=O)c2cccc(O)c2)c(OC)c1
inactive: Potency [1] | Potency [2] | Potency [3] | Potency [4] | Potency [5] | Potency [6] | Potency [7] | Potency [9] | Potency [10] | outcome [11] | Potency [12] | Potency [13] | Potency [14] | Potency [15] | Potency [16]

CC1(C)O[C@@H]2C[C@H]3[C@@H]4CCC5=CC(=O)C=C[C@]5(C)[C@H]4[C@@H](O)C[C@]3(C)[C@]2(C(=O)CO)O1
inactive: Potency [1] | Potency [2] | Potency [3] | Potency [4] | Potency [5] | Potency [6] | Potency [17] | Potency [18] | Potency [8] | Potency [9] | Potency [10] | outcome [11] | Potency [12] | Potency [19] | activity change, positive = activation [20] -2.7% [at 42.5 µM] | Potency [13] | Potency [14] | Potency [16]
